# Source: PubChem
# Sampled rows, rich in hits. Any-hit rate of the full collection: about 19%.
# TDP1 cell CPT = growth inhibition of DT40 Tdp1-/-;hTDP1 cells with camptothecin (screen for TDP1 inhibitors); chicken DT40 Tdp1-/-;hTDP1 cells + 20 nM CPT, ATP luminescence, 48 h; actives 12% (n = 420,000); Potency, µM (doses to about 46.2 µM), for inactives: at the top dose activity change, negative = growth inhibition, hits mostly inhibitors; note: potency is the fitted concentration of half-maximal effect; % is set by controls: 0 for no effect and ±100 for the full control effect; nearly all actives have a fitted effect of over 55% in size
#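 Cell growth measured by CellTiter-Glo luminescence after a minimum 48 h, 37 C compound exposure with 20 nM CPT in Tdp1-knockout DT40 cells stably expressing hTDP1, seeded 400/well; qHTS titration format.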
# MCF10A rereplic = inducers of DNA re-replication in MCF 10A breast cells | actives 2.9% (n = 350,000) | MCF 10A DNA re-replication, Hoechst nuclear intensity, 48 h | Potency, µM (doses to about 46.1 µM), without a hit: at the highest dose activity, positive = re-replication, most hits filed as activators; note: potency is the fitted concentration of half-maximal effect; % of control where 0% means no effect; nearly all actives have a fitted effect of over 50% in size
# Chronic BCR inh = inhibitors of chronic active B-cell receptor signaling; ABC-DLBCL IkBa-CBG/CBR reporter, luminescence ratio, 4 h; Potency, µM (top dose mostly 46.1 µM), inactives show at the highest dose activity change, negative = inhibition, most hits filed as inhibitors; actives 0.05% (n = 340,000); AID 493014; active = well fitted inhibition curve with a large enough effect in the signal ratio, with a control signal flat, not every such curve was filed as active; inconclusive = small, poorly fitted or top-dose-only effect, or effect the other way, or a change in a side signal; the % refers to the signal ratio;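 note: potency is the fitted concentration of half-maximal effect; plate controls were basal doxycycline-induced cells for no effect and cells given 10 µM MG132 for full effect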
#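 TMD8 ABC-DLBCL cells carrying doxycycline-inducible green luciferase fused to IkappaBalpha plus unfused red luciferase were exposed to compounds (up to 46 uM) for 4 hrs at 37C. Activity came from the overlap-corrected green/red luminescence ratio.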
# SW480 rerep = induces DNA re-replication in SW480 colon adenocarcinoma cells; SW480 DNA re-replication, Hoechst DNA content imaging, 48 h; Potency, µM (top dose mostly 46.1 µM), for inactives: at the highest dose re-replication activation, hits mostly activators; actives 1.8% (n = 340,000); AID 624297; note: potency is the fitted concentration of half-maximal effect; % of control where 0% means no effect; nearly all actives have a fitted effect of over 55% in size
#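 250 cells/well; 23 nL cpd via pin tool; 48 hr, 37 C, 5% CO2; Hoechst 40 min; imager read of total nuclear intensity, ex 405/em 500-530 nm.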
# TDP1 cell noCPT = qHTS for Inhibitors of human tyrosyl-DNA phosphodiesterase 1 (TDP1): qHTS in cells in absence of CPT. DT40 Tdp1-/- hTDP1 cells, no CPT, ATP luminescence, 48 h. Potency, µM (top dose mostly 46.2 µM), for the others: top-dose activity change, negative = growth inhibition, usual class: inhibitors. actives 15% (n = 420,000). AID 686978, 2013; note: potency is the fitted concentration of half-maximal effect; % is set by controls: 0 for no effect and ±100 for the full control effect; nearly all actives have a fitted effect of over 55% in size
#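 Camptothecin absent (DMSO only). Human TDP1-complemented DT40 knockout cells, 400 cells/well, 37 °C for minimum 48 hr; ATP measured via CellTiter-Glo, 30 min dark incubation, luminescence.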
# IL-1B inflam inh = blocks inflammasome-driven IL-1 beta release; THP-1 LPS/ATP IL-1B secretion, AlphaLISA, 16 h; hits give low values; activity change, % at 57.5 µM; actives 4.7% (n = 360,000); in the data active = activity change below about -50%; inconclusive = mostly about -30% to -49%; note: % is set by controls: 0 for no effect and ±100 for the full control effect
#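 Secreted IL-1B measured by AlphaLISA bead assay after 16 h compound exposure of THP-1 cells; compounds (final up to 57.5 uM) added 1 h before LPS (250 ng/mL) and ATP (1.25 mM) stimulation; lower signal means less secretion.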
# * hit, by the source's call; i = inactive; u = inconclusive; x = no result shown; [ ] = another dose, or the depositor's remark. Unless noted, calls come from the whole dose curve; as a rule, active = well fitted curve in the direction sought with a large enough effect; inconclusive = small, poorly fitted or top-dose-only effect, or another doubt; inactive = no such curve, though single readings can be large; an effect the other way counts as inactive or inconclusive.
SMILES,TDP1 cell CPT,MCF10A rereplic,Chronic BCR inh,SW480 rerep,TDP1 cell noCPT,IL-1B inflam inh
COC1CCCN(C(=O)c2ccc3oc(Cc4ccc(Cl)cc4)nc3c2)C1 (stereo not drawn),-17%,9%,-1%,-5%,u,0
CC(C)(C)C(=O)Cn1ncc(N2CCOCC2)c(Cl)c1=O,-18%,-2%,-1%,-9%,-9%,17
Oc1ccccc1C1CC(c2cccs2)=NC(c2cccc(Br)c2)N1 (stereo not drawn),15µM*,u,u,u,21µM*,-10
Cc1nc2cnc(N3CCOCC3)nc2n(C[C@H]2CCCO2)c1=O,-5%,x,x,x,9%,x
Cc1nc(C(=O)NNC(=O)c2c(-c3c(Cl)cccc3Cl)noc2C)cs1,u,11%,-9%,25%,16µM*,56
CCOC(=O)c1c(C)oc2c(F)c(F)c(F)c(F)c2c1=O,16µM*,6.5µM*,-13%,u,21µM*,-121*
CCc1cc2c(=O)c(-c3cscn3)coc2c(CN(C)C)c1O,1.5µM*,10µM*,u,u,2.3µM*,11
Cc1c([N+](=O)[O-])cc(C(=O)Nc2ccc(Cc3ccncc3)cc2)cc1[N+](=O)[O-],-12%,1%,5%,-4%,-18%,u
COc1ccc(NC(=O)C(=O)NCCc2sc(-c3ccc(Cl)cc3)nc2C)cc1,-3%,x,-7%,x,-6%,x
CC(=O)Nc1ccc(S(=O)(=O)NC(C)c2nc(-c3ccccc3)no2)cc1 (stereo not drawn),-16%,1%,0%,-10%,-8%,-3
COc1ccccc1Nc1cc(C(=O)NC2CCCC2)c2ccccc2n1,u,1%,1%,-3%,u,0
COc1ccc(CC(N)c2csc(NC(=O)Nc3ccccc3-c3ccccc3)n2)cc1 (stereo not drawn),u,x,x,x,u,-58*
O=C(NCc1ccc2c(c1)OCO2)c1ccc2c(c1)N(Cc1cccc(Cl)c1)C(=O)c1ccccc1S2=O (stereo not drawn),-22%,x,12%,x,-29%,x
COC(=O)c1ccc(N2CCN(C)CC2)c(NC(=O)COc2ccc(OC)cc2)c1,21µM*,8%,4%,13%,-25%,-23
CN(C)c1ccc(N=Cc2nc(-c3ccccc3)oc2OC(=O)c2ccccc2)cc1,18µM*,-4%,u,-1%,23µM*,11
COc1cccc(-c2cc(C(=O)N3CCCCC3C)no2)c1 (stereo not drawn),-18%,0%,-15%,-2%,-23%,23
Cc1cc(/C=c2\sc3nc4ccccc4n3c2=O)c(C)n1-c1ccc(C(=O)O)cc1,13µM*,u,u,-1%,13µM*,0
COCCCn1c(=N)c(C(=O)NC2CCCCC2)cc2c(=O)n3cc(C)ccc3nc21,-27%,x,x,x,u,x
CCOC(=O)N1CCN(C(=O)CNC(=O)c2nn(-c3ccc(OC)c(Cl)c3)c(=O)c3ccccc23)CC1,u,5%,-18%,9%,9.2µM*,-25
O=C(NCCCNc1ccc(C(F)(F)F)cc1[N+](=O)[O-])c1ccc(F)cc1,16µM*,4%,u,x,23µM*,0
O=C(c1cc(-c2ccccc2)n[nH]1)N1CCc2c([nH]c3ccccc23)C1c1ccccn1 (stereo not drawn),18µM*,u,u,u,21µM*,-65*
Cc1onc(-c2ccccc2)c1C(=O)NCCSCc1ccco1,-15%,0%,3%,-6%,u,-15
O=C(Nc1cccc(S(=O)(=O)N2CCOCC2)c1)c1ccc(Cl)nc1,16µM*,24%,u,-2%,23µM*,26
CC1CCCCN1CCNC(=O)c1ccc2c(c1)N(Cc1ccccc1)C(=O)c1ccccc1S2(=O)=O (stereo not drawn),u,-1%,u,u,u,-27
O=CNc1c(Cl)cc2c(c1Cl)Cc1cc([N+](=O)[O-])ccc1-2,12µM*,u,x,21µM*,12µM*,11
SMILES,TDP1 cell CPT,MCF10A rereplic,Chronic BCR inh,SW480 rerep,TDP1 cell noCPT,IL-1B inflam inh
C=CCOc1ccc(Br)cc1CNC(C)(C)CO,-2%,2%,5%,-1%,-13%,-7
Cc1cccc(OCc2ccc(-c3nc(C#N)c(N4CCC(C(N)=O)CC4)o3)o2)c1,16µM*,x,x,x,u,x
O=C(NCC1CCCO1)c1csc2c1CCCCC2 (stereo not drawn),-26%,2.6µM*,1%,1%,-15%,-1
COCCn1c(N)c(N(Cc2ccccc2)C(=O)c2oc3ccccc3c2C)c(=O)[nH]c1=O,-8%,4%,u,12%,-22%,30
CC(NC(=O)c1sc2ccccc2c1Cl)C1CCCO1 (stereo not drawn),21µM*,0%,u,-4%,u,-10
O=C(CN1c2ccccc2Sc2ccccc21)N/N=C/c1ccccc1,u,-2%,-11%,-11%,u,-5
CCOC(=O)C1=C(C)N=c2s/c(=C\c3ccncc3)c(=O)n2C1c1ccc2c(c1)OCO2 (stereo not drawn),u,u,u,4%,u,-67*
O=C(NCC1CC1)c1cccc2c1C(=O)c1ccc(-c3ccc(OC(F)(F)F)cc3)cc1S2(=O)=O,13µM*,4%,-1%,-7%,23µM*,15
O=C(c1cccs1)N1CCc2c([nH]c3ccccc23)C1c1ccccn1 (stereo not drawn),-17%,12%,5%,18%,8%,u
c1ccc(-c2csc3ncnc(NCC4COc5ccccc5O4)c23)cc1 (stereo not drawn),0.73µM*,26µM*,u,2%,0.92µM*,-4
COc1ccc(-c2cc(C(F)F)n3ncc(C(=O)N4CCc5ccccc54)c3n2)cc1,3.7µM*,4.6µM*,u,7.3µM*,2.1µM*,46
CCCN[C@@H](C)C(=O)Nc1c(C)csc1C(=O)OC,x,-5%[20.6 µM],x,-3%[20.6 µM],x,x
O=C(c1ccc(F)cc1)C(CCCCCC(CN1CCOCC1)C(=O)c1ccc(F)cc1)CN1CCOCC1 (stereo not drawn),u,u,u,u,18µM*,u
Cc1ccc(C)c(NS(=O)(=O)c2cc(C(=O)NCCSC3CCCCC3)ccc2C)c1,u,u,8%,u,23µM*,u
